Source: PubChem BioAssay AID1159580 (chemical genetic matrix, 2015)
The campaign covered roughly 5,500 compounds. About 2,000 (36%) were called active. Another 18% or so got no clear call; they are omitted. No stated cut-off is given here; in the data, active means normalized growth mostly below about 0.91 (no sharp cut-off); inconclusive means no clear call, values can overlap the other calls; inactive means mostly above about 0.92. The list shows a part of the results.

Test: chemical genetic growth profiling, strain panel (AID 1159580);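 further: tested at 20 µM; growth read once vehicle control cultures reached saturation at 30 °C; 1 = growth at the plate median or of vehicle wells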
Conditions: S. cerevisiae deletion strains, growth OD

Measured: normalized growth

CSc1nc(N)c2ncn([C@@H]3O[C@H](COP(=O)(O)OP(=O)(O)O)[C@H](O)C3O)c2n1 (stereo partly drawn)
inactive: locus YAL013W, strain DEP1, stronger effect = lower value 1.01 | locus YAL040C, strain CLN3, stronger effect = lower value 1.01 | locus YCL061C, strain MRC1 (second series), stronger effect = lower value 1.01 | locus YDR363W, strain ESC2, stronger effect = lower value 1.04 | locus YER002W, strain NOP16, stronger effect = lower value 1 | locus YJR075W, strain HOC1, stronger effect = lower value 1.03 | locus YNL153C, strain GIM3, stronger effect = lower value 1.03 | locus YNL175C, strain NOP13, stronger effect = lower value 1.02 | locus YNL197C, strain WHI3, stronger effect = lower value 0.99 | locus YNL224C, strain SQS1, stronger effect = lower value 0.998 | locus YOR083W, strain WHI5 (second series), stronger effect = lower value 1.02 | locus YPL055C, strain LGE1, stronger effect = lower value 1.02 | locus YPL241C, strain CIN2, stronger effect = lower value 1
